Data as given in PubChem BioAssay AID1850 (Southern Research Specialized Biocontainment Screening …, 2009).
Among all 310,000 compounds or so, about 1,000 (0.32%) were called active. The rule behind the calls is not given here. The list is a sample of the results. Results with a measured potency or affinity are listed apart.

Assay: PhoP regulon inhibitors, Salmonella typhi PhoP promoter GFP reporter, confirmatory (AID 1850);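 note: 0% = induced wells with vehicle and 100% = uninduced wells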
Conditions: fluorescence, 4 h, at 50 µM, active compounds read high

Row | SMILES | inhibition
1 | O=C(N/C(=C/c1ccco1)C(=O)N1CCOCC1)c1ccccc1Br | 7.88% (inactive)
2 | O=C(NC1CCCCC1)C(c1ccncc1)N(Cc1ccc(F)cc1)C(=O)c1ccccn1 (stereo not given) | -1.84% (inactive)
3 | CN(C)CC(O)COc1cc2ccccc2cc1C(=O)N1CCCCC1 (stereo not given) | 9.49% (inactive)
4 | CCCCCCCC(=O)Nc1ccc(S(=O)(=O)Nc2nccs2)cc1 | -7.23% (inactive)
5 | O=C1CSC(c2cccc([N+](=O)[O-])c2)N1CCN1CCCCC1 (stereo not given) | -7.55% (inactive)
6 | CC(=O)c1c(N2CCOCC2)nc(=S)n(-c2ccc([N+](=O)[O-])cc2)c1C | 3.58% (inactive)
7 | Cc1cc(/C([O-])=C(/C(=S)Nc2ccc(F)cc2)[n+]2ccccc2)c(C)n1Cc1ccccc1Cl | -18.8% (inactive)
8 | OCCN1CCN(c2ncnc3scc(-c4ccc(F)cc4)c23)CC1 | 4.62% (inactive)
9 | COc1ccccc1N1CCN(Cc2ccc(OC)c(OC)c2OC)CC1 | 5.73% (inactive)
10 | Oc1ccc(CN2CCc3ccccc3C2)c2cccnc12 | -5.43% (inactive)
11 | COc1ccccc1N1CCN(Cc2cc(Br)c(O)c3ncccc23)CC1 | 3.41% (inactive)
12 | OCc1ccc(O)c2ncccc12 | 0.16% (inactive)
13 | COCCn1cnc2c1c(=O)n(CC(=O)OCC(=O)NCCCc1ccccc1)c(=O)n2Cc1ccccc1 | 5.65% (inactive)
14 | Cc1nc2cc(NC(=O)c3ccc(S(=O)(=O)N(C)c4ccccc4)cc3)ccc2o1 | -24.8% (inactive)
15 | CC(C)NC(=O)CCCc1ccccc1 | -2.72% (inactive)
16 | CC[n+]1c(/C=C(/C)SC)sc2ccccc21 | -5.74% (inactive)
17 | CC[n+]1c(/C=C(\C)SC)sc2ccccc21 | 8.28% (inactive)
18 | CC[n+]1c(/C=C/Nc2ccccc2)sc2ccccc21 | 11.1% (inactive)
19 | CCN1/C(=C/C=C/C=C/C=C/c2sc3ccccc3[n+]2CC)Sc2ccccc21 | 5.61% (inactive)
20 | CN(C)c1ccc(/C=C/C=C/c2sc3ccccc3[n+]2C)cc1 | 14.1% (inactive)
21 | CC[n+]1c(/C=C/C=C/N(C(C)=O)c2ccccc2)sc2ccccc21 | -299% (inactive)
22 | COc1ccc(/C=C/C2=CCN(Cc3ccc(OC)cc3)CC2)cc1 | 5.66% (inactive)
23 | COc1ccc(CN2CC(C(N)=O)Oc3ccccc32)cc1F (stereo not given) | -14.6% (inactive)
24 | Cc1ccccc1C(=O)Nc1c(C(=O)N2CCCC2)cnn1-c1ccccc1 | -11.9% (inactive)
25 | CN(C)S(=O)(=O)c1ccc(NC(=O)COC(=O)CC2CC3CCC2C3)cc1 (stereo not given) | -11.3% (inactive)
26 | Cc1ccc(C)n1-c1ccccc1N | 7.67% (inactive)
27 | C/C(CC(=O)NC1C2CC3CC(C2)CC1C3)=N\NC(=O)Cc1cccs1 (stereo not given) | 5.86% (inactive)
28 | CC(=O)Oc1c(C)cc(O)c2ccccc12 | -6.69% (inactive)

Row | SMILES | inhibition
29 | CC(=O)c1coc2c1cc(O)c1ccccc12 | -10.2% (inactive)
30 | COc1ccc2[nH]cc(C(=O)CN3CCCC(C)(C)C3)c2c1 | 12.1% (inactive)
31 | CCOC(=O)CCNC(=O)Nc1ccc2nc(C)n(Cc3ccccc3Cl)c(=O)c2c1 | 12% (inactive)
32 | CC(=O)N(Cc1cc2cc(C)c(C)cc2n2nnnc12)CC1COCCO1 (stereo not given) | -4% (inactive)
33 | CC(C)N(Cc1nc(-c2ccccc2)no1)C(=O)c1ccc2c(c1)OCO2 | 1.2% (inactive)
34 | COc1ccc(CCC(=O)NCCOc2ccc(Cl)cc2)cc1 | -4.36% (inactive)
35 | COc1ccc(NC(=O)CSc2nc3c(c(-c4cccs4)c2C#N)CN(C)CC3)cc1OC | 0.71% (inactive)
36 | CN1CCc2nc(SCC(=O)Nc3ccc(OC(F)(F)F)cc3)c(C#N)c(-c3cccs3)c2C1 | -3.5% (inactive)
37 | COc1ccccc1Nc1ccc([N+](=O)[O-])cc1N | 2.25% (inactive)
38 | CC1CC(C)CN(S(=O)(=O)c2ccc3c(c2)CC(C)N3C(=O)C2CC2)C1 (stereo not given) | -20.4% (inactive)
39 | CCc1ccc(-c2cc(C)no2)cc1S(=O)(=O)N1CCN(c2ccc(OC)cc2)CC1 | -6.02% (inactive)
40 | O=[N+]([O-])c1ccc(N2CCCC2)c2ncccc12 | -3.29% (inactive)
41 | O=[N+]([O-])c1cccc2c(N3CCOCC3)ccnc12 | -0.36% (inactive)
42 | Cc1cc(C)cc(OCC(=O)Nc2cccc(-c3nnc(-c4ccco4)o3)c2)c1 | 3.78% (inactive)
43 | CCCCNC(=O)O[C@@H]1C[C@H]2CCC(=O)N3CC[C@@H](C1)[C@@H]23 | 4.97% (inactive)
44 | CCC(C)c1ccc(NC(=O)c2[nH]c(C)c(C(C)=O)c2C)cc1 (stereo not given) | -9.52% (inactive)
45 | Cc1ccc(O)c(C=Nc2ccc3[nH]ncc3c2)c1 | -7.82% (inactive)
46 | COc1ccc(C=Nc2ccc3[nH]ncc3c2)c(O)c1 | 0.93% (inactive)
47 | CC1=C(C#N)C(c2cccnc2)C2=C(N1)c1ccccc1C2=O (stereo not given) | 1.42% (inactive)
48 | Cc1ccc(Nc2ccc(NCc3ccccc3)nn2)cc1C | -4.54% (inactive)
49 | Cc1cccc(Nc2ccc(NCc3ccccc3)nn2)c1 | 5.48% (inactive)
50 | O=C(O)/C=C/C(=O)N1CCN(c2ccc(F)cc2)CC1 | 2.57% (inactive)
51 | Cc1c(Cc2ccccc2)c(=O)oc2cc(OCC(=O)N[C@@H](Cc3ccccc3)C(=O)O)ccc12 | 1.41% (inactive)
52 | C#CCOCCOCCOCCNc1nc(N2CCN(C(=O)C(Cc3cc4ccccc4[nH]3)n3cc(C(N)C(C)CC)nn3)CC2)nc(N2CCN(C(=O)C(Cc3cc4ccccc4[nH]3)n3cc(C(N)C(C)CC)nn3)CC2)n1 (stereo not given) | 37.5% (inactive)
53 | C#CCOCCOCCOCCNc1nc(N2CCN(C(=O)[C@H](Cc3cc4ccccc4[nH]3)n3cc(C(N)CC(C)C)nn3)CC2)nc(N2CCN(C(=O)[C@H](CCC(=O)O)n3cc(C(N)[C@H](C)CC)nn3)CC2)n1 (stereo not given in full) | -6.17% (inactive)
54 | C#CCOCCOCCOCCNc1nc(N2CCN(C(=O)[C@H](CCC(=O)O)n3cc(C(N)CC(C)C)nn3)CC2)nc(N2CCN(C(=O)[C@H](Cc3cc4ccccc4[nH]3)n3cc(C(N)CC(C)C)nn3)CC2)n1 (stereo not given in full) | -7.76% (inactive)
55 | C#CCOCCOCCOCCNc1nc(N2CCOCC2)nc(N2CCN(C(=O)[C@H](Cc3cc4ccccc4[nH]3)n3cc([C@@H](N)CC(C)C)nn3)CC2)n1 | 7.58% (inactive)
